The values below come from PubChem BioAssay.

Test [1] in a line: growth inhibition of DIPG glioma cells, dose response, cell-based, SU-DIPG-XVII, MIPE5.0, CellTiter-Glo, qHTS (AID 1347060).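 For AC50: cells exposed to compound for 48 hours before viability readout.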 The following applies: SU-DIPG-XVII viability, CellTiter-Glo ATP luminescence.
Test [2] in a line: growth inhibition of DIPG glioma cells, dose response, cell-based, SU-DIPG-IV, MIPE4.0, CellTiter-Glo, qHTS (AID 1347063; cut-off not given, nearly all actives have AC50 up to about 30 µM;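 note: compound exposure lasted 48 hours before the viability readout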). The following applies: SU-DIPG-IV viability, CellTiter-Glo ATP luminescence.
The nature of test [3]: viability loss in pontine glioma line – cell-based, SU-DIPG-XXV, MIPE5.0, CellTiter-Glo, qHTS, dose response (AID 1347065).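 Note: cells exposed to compound for 48 hours before ATP readout.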 Conditions: CellTiter-Glo ATP luminescence. For orientation: In ATP-based viability assays light output follows the ATP content of the culture.
A short description of test [4]: modifiers of HSF1 nuclear foci, imaging, Selleck Cancer Library (AID 1347162; in the data active = plate-normalised HSF1 focus index below about 0.46). The following applies: human cells, at 10 µM; SSMD: measured here: HSF1 foci SSMD mean; cell count: measured here: cell number; plate-normalised HSF1 focus index: stronger effect = lower value.
The nature of test [5]: growth inhibition of DIPG glioma cells, dose response, cell-based, SU-DIPG-XIII, MIPE5.0, CellTiter-Glo, qHTS (AID 1347064; cut-off not given, nearly all actives have AC50 up to about 23 µM;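 for AC50: cells exposed to compound for 48 hours before the viability read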). The following applies: SU-DIPG-XIII viability, CellTiter-Glo ATP luminescence.
The nature of test [6]: SU-DIPG-VI glioma cell viability, MIPE4.0 library, CellTiter-Glo luminescence, qHTS (AID 1347066; cut-off not given, nearly all actives have AC50 up to about 30 µM;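 note: cells exposed to compound for 48 hours before readout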). The following applies: CellTiter-Glo ATP luminescence.
The nature of test [7]: JHH-DIPG-1 glioma cell viability, MIPE5.0 library, CellTiter-Glo luminescence, qHTS (AID 1347067).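 Note: cells exposed to compound for 48 hours before readout.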 Conditions: JHH-DIPG-1 glioma viability, CellTiter-Glo ATP luminescence.
Test [8] in a line: SU-DIPG-XXV glioma cell viability, MIPE5.0 library, qHTS (AID 1347068; cut-off not given, nearly all actives have IC50 up to about 30 µM;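 for IC50: cells exposed to compound for 48 hours before viability readout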). For orientation: Quantitative high-throughput screening tests each substance at several concentrations.
Test [9] can be described thus: sensitizers of A549 cells to miR-34 induction, primary screen, imaging, A549 dox-inducible miR-34, nuclei and caspase counts (AID 1347080;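 active = compounds whose cell count with miR-34 switched on is under 0.7 times the count with it off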). Conditions: A549 miR-34 inducible, Hoechst nuclei count, 48 h.
Test [10] is described as follows: survival rescue of mitochondrial mutant cells in low glucose, primary screen, MELAS cybrids, Rieske KO mouse fibroblasts, CellTiter-Glo (AID 1508586;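 active = mean z-score across replicates of 1.96 or higher in either the MELAS or the Rieske mutant cell line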;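 note: z relative to plate mean and SD of compound and empty wells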).

Results filed as inconclusive are left out. The source made the active and inactive calls. Unless noted, no cut-off is given here; in the data, nearly all actives have AC50 up to about 26 µM.

In general, AC50 refers to the midpoint of the concentration-response curve, whichever way the signal moves. On to `O=C1[C@H](Cc2ccc(O)cc2)N2C(=O)CCN(C(=O)NCc3ccccc3)[C@H]2CN1Cc1cccc2ccccc12`, for which the AC50 in test [1] is 4.17 µM (active). Also, the AC50 in test [2] is 3.72 µM (active). The AC50 in [3] is 3.32 µM (active). In [4], the SSMD was 1.66, the cell count came to 6950 and the plate-normalised HSF1 focus index was 1.09 (inactive).

As for `COC1=C2C[C@H](C)C[C@H](OC)[C@H](O)[C@@H](C)/C=C(/C)[C@H](OC(N)=O)[C@@H](OC)/C=C\C=C(\C)C(=O)NC(=CC1=O)C2=O`, the values for the AC50 in [1], in [5] and in [3] were 0.235 µM (active), 0.118 µM (active) and 0.417 µM (active), respectively.

Consider `CN(C)CC(=O)N1CCC(c2ccc(NC(=O)c3ncc(C#N)[nH]3)c(C3=CCCCC3)c2)CC1`, for which the half-maximal activity concentration (AC50) in test [1] is 23.5 µM (active); in test [2] it was 20.9 µM (active); in [3], 20.9 µM (active); in [6] it was 18.7 µM (active). The outcome in [7] and in [8] was inactive.

For `O=C1NC(=O)[C@@H](c2cn3c4c(cccc24)CCC3)[C@@H]1c1c[nH]c2ccccc12`, the AC50 in test [1] was 1.05 µM (active); in [2] it was 13.2 µM (active); in [3], 1.48 µM (active); in [6], 23.5 µM (active).

In the case of `Nc1ncc(C(=O)NC2CN(C(=O)C3CC3)C2)c2ccc(-c3cccc(F)c3)nc12`, the result in test [1] and in test [5] was inactive.

Regarding `Cc1cc(-c2nc3cc(F)ccc3s2)ccc1NC(=O)[C@@H](N)CCCCN`, the AC50 in [1] and in test [5] was 20.9 µM (active) each time.

The term IC50 denotes the midpoint of a concentration-inhibition curve. Consider `CC[C@H](CC#N)OC(=O)N[C@@H](C)c1cccc(NC(=O)Nc2ccc(-c3cnco3)c(OC)c2)c1`, for which the AC50 in [1] was 0.525 µM (active); in test [2] it was 1.32 µM (active); in test [3], 0.468 µM (active); in test [7] it was 2.63 µM (active). The IC50 in test [8] was 14.8 µM (active).

Take `O=C(O)/C(S)=C/c1ccc(I)cc1`: the outcome in [1], in [5] and in [3] was inactive.

`Nc1nc2cc(-c3ccc4ncc(C(=O)N5CCOCC5)n4c3)ccc2o1`: the AC50 in test [1] is 18.6 µM (active); in test [5] it was 14.8 µM (active); in test [3] it was 9.34 µM (active); in test [7], 10.5 µM (active).

As for `CC[C@@H](C)Nc1cc(C(=O)NC2CC3CCC(C2)N3c2ccc(C(=O)C3CC3)cn2)c(C)cc1C(N)=O` (stereo partly specified), the AC50 is 0.148 µM (active) in test [1], 0.209 µM (active) in [5], 0.186 µM (active) in [3] and 0.209 µM (active) in test [7].

In the case of `CCCCOc1nc(N)c2c(n1)N(Cc1cccc(CN3CCCC3)c1)CC(=O)N2`, the compound was classed as inactive in [1], in test [5] and in test [3].

Regarding `OC1CCC(Nc2ncc3nc(Nc4c(F)cc(F)cc4F)n([C@@H]4CCOC4)c3n2)CC1` (stereo partly specified), the call in test [1], in test [5], in test [3], in [6], in [7] and in [8] was inactive.

In the case of `COc1cc(-c2nn(C3CCC(N4CCN(C(C)=O)CC4)CC3)c3ncnc(N)c23)ccc1NC(=O)c1cc2ccccc2n1C` (stereo unspecified), the AC50 was 3.72 µM (active) in test [1], 7.42 µM (active) in test [5], 4.17 µM (active) in [3] and 7.42 µM (active) in [7]. The compound was classed as inactive in [6] and in [8].

For `O=C(O)CCCCC(CCSCc1ccccc1)SCc1ccccc1` (stereo unspecified), the compound was classed as inactive in [1], in test [5], in test [3], in [6], in [7] and in test [8]. In addition, the fold change in [9] (stronger effect = lower value, cell number ratio, induced over uninduced) was 0.896 (inactive); in [9] (measured here: relative caspase fold change +Dox/-Dox), 0.838. The cell count worked out at 9470 in test [9] (measured here: total cells with miR-34 induction, stronger effect = lower value) and 10600 in test [9] (measured here: total cells without miR-34 induction). The z-score in test [10] (MELAS cybrid survival, CellTiter-Glo 48 h, stronger effect = higher value) is -0.291 (inactive); in test [10] (Rieske KO mouse fibroblast survival, CellTiter-Glo 72 h), 0.614.
